Vaccinia Venus = qHTS for Stage-Specific Inhibitors of Vaccinia Orthopoxvirus: Venus Reporter Primary qHTS; Vaccinia virus Venus reporter expression, fluorescence; Potency, µM (doses to about 36.5 µM), without a hit: top-dose activity change, negative = inhibition, actives largely listed as inhibitors; 330,000 tested, 0.46% active; AID 720580, 2013; calls by dose curve; tested in A549 cells; further: nearly all actives have a fitted effect of over 30% in size
Marburg entry inh = qHTS for inhibitors of binding or entry into cells for Marburg Virus; AID 540276, 2011; Potency, µM (doses to about 37.8 µM), for the others: top-dose activity change, negative = inhibition, actives largely listed as inhibitors; 300,000 tested, 1.8% active; Marburg virus pseudotyped entry inhibition, cell reporter; calls by dose curve; tested in HEK293 cells
LASV entry inh = qHTS for Inhibitors of binding or entry into cells for Lassa Virus; Lassa virus pseudotype entry inhibition, cell reporter; Potency, µM (series often up to 37.9 µM), inactives show at the top dose activity change, negative = inhibition, actives largely listed as inhibitors; 300,000 tested, 1.2% active; calls by dose curve; tested in HEK293 cells; further: nearly all actives have a fitted effect of over 50% in size
HCV inh = qHTS Assay for Inhibitors of Hepatitis C Virus (HCV). Potency, µM (series often up to 41.8 µM), for inactives: top-dose activity change, negative = inhibition, most hits filed as inhibitors. Huh7.5.1 HCVcc-Cre infection, luciferase reporter, 44 h. 340,000 tested, 3.4% active; active means well fitted inhibition curve with a large enough effect; inconclusive means small, poorly fitted or top-dose-only effect, or another doubt; inactive means no such curve, though single readings can be large or run the other way
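Infectious HCV cell culture screen: compound-treated cells (1,000/well, pre-plated 4 h) are infected with HCVcc-Cre at roughly 0.5 moi and grown 44 h. Infection is quantified by luciferase signal after 15 min substrate incubation at room temperature.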
VACV mCherry inh = qHTS for Stage-Specific Inhibitors of Vaccinia Orthopoxvirus: mCherry Reporter Primary qHTS | Vaccinia virus mCherry reporter infection, fluorescence | Potency, µM (doses to about 36.5 µM), without a hit: top-dose activity change, negative = inhibition, most hits filed as inhibitors | 310,000 tested, 0.63% active | AID 720579, 2013; calls by dose curve; tested in A549 cells; further: nearly all actives have a fitted effect of over 35% in size
Active calls of the source: *; i = inactive; ? = inconclusive; nt = no result shown; [ ] = dose if it differs, or a comment. Most compounds without a hit are left out; they make up all but 4.6% or so of the library. On the % scale 0 is the no-effect control and ±100 the full control effect; potency means the concentration at half of the fitted maximal effect.

SMILES	Vaccinia Venus	Marburg entry inh	LASV entry inh	HCV inh	VACV mCherry inh
O=[N+]([O-])c1ccc(-[n+]2ccc3ccccc3c2)c([N+](=O)[O-])c1	?	nt	nt	?	10µM*
c1ccc(CNc2ncnc3sccc23)cc1	nt	nt	nt	6%	nt
COCCNC(=S)N1CCN(c2nc(-c3cccc(OC)c3)cs2)CC1	-10%	?	1%[46.1 µM]	13µM*	?
CC1CCN(c2nc3ccccc3nc2C(F)(F)F)CC1	0%	nt	2%[46.1 µM]	nt	7%
CN(Cc1ccccc1)C(=O)NC1CCCCC1	nt	-12%	11%	-10%	nt
CN(C)CCCNS(=O)(=O)c1ccc(N2CCC(c3ccc(Cl)cc3)=N2)cc1	nt	nt	nt	4µM*	nt
COc1ccccc1CNc1ccc2c(c1)OC[C@H](CC(C)C)NS2(=O)=O	nt	nt	10%[46.1 µM]	nt	nt
COc1ccc(C(C)=O)cc1CSc1nnc(Nc2ccc(C)cc2)s1	-26%	?	?	?	?
COc1cc2c(cc1OC)C(=Cc1ccc(N(C)C)cc1)C=C2	-5%	20%[46.1 µM]	-2%[46.1 µM]	10µM*	?
Cc1ccc2nc(-c3ccc(Cl)c(NC(=O)c4ccc5c(c4)OCCO5)c3)oc2c1	21%	?	?	nt	-3%
O=C(CN1CCN(S(=O)(=O)c2ccc(F)c(Cl)c2)CC1)N1CCc2ccccc2C1	-25%	1%	-8%	?	-15%
COc1ccc(Nc2ncc(C(=O)N3CCN(c4ccc(OC)cc4)CC3)c3ccccc23)cc1	-24%	?	?	nt	-23%
CN(C)CC/C=C1\c2cc(F)ccc2CSc2ccccc21	?	?	16µM*	?	-13%
CC(=O)c1ccc(-c2cc(F)cc3c2OC(CNC(=O)C(C)N2CCOCC2)C3)s1 (centres undefined)	-11%	nt	nt	nt	-4%
CCCCN1CC[C@H]2C=CC[C@@H](C(=O)N3CCOCC3)[C@H]2C1=O	-8%	nt	nt	0.56µM*	-3%
Cc1ccc(C2CCN(C(=O)c3cnn(-c4ccc(C)c(C)c4)c3C3CCN(C(=O)OC(C)(C)C)CC3)C2)cc1 (centres undefined)	-26%	nt	?	nt	-29%
CC1CC(Nc2ccccc2)c2ccccc2N1C(=O)c1cccnc1 (centres undefined)	?	?	-29%	5.6µM*	?
C#CCn1c(O)c(N=NC(=O)C(O)c2ccccc2)c2ccccc21 (centres undefined)	?	-1%[46.1 µM]	-1%	19%	13µM*
CCOC(=O)c1sc(NC(=O)c2c(C)nn(Cc3ccccc3)c2C)cc1C	?	?	-12%	18µM*	?
O=C(NCc1cccnc1)NC1(C(F)(F)F)Oc2ccc(Cl)cc2O1 (centres undefined)	?	nt	nt	10µM*	?
CC(C)C(=O)NC(c1cccs1)c1cc([N+](=O)[O-])c2cccnc2c1O (centres undefined)	?	?	-7%	?	11µM*
Cc1cc(C)nc(N/C(=N\S(=O)(=O)Cc2ccccc2)Nc2ccccc2Br)n1	2%	2.8µM*	4.1µM*	-7%	?
CCn1c(SC(C)C(=O)NCc2ccco2)nnc1-c1ccccc1 (centres undefined)	-9%	nt	nt	nt	-16%
CC(Nc1ncnc2c1cnn2-c1cccc(Cl)c1)c1ccccc1 (centres undefined)	-22%	nt	16%[46.1 µM]	nt	-23%
CCCCCCc1cc2cc(-c3cn4c(n3)sc3cc(OC)ccc34)c(=O)oc2cc1O	-14%	nt	17%[46.1 µM]	nt	-14%
SMILES	Vaccinia Venus	Marburg entry inh	LASV entry inh	HCV inh	VACV mCherry inh
COc1ccccc1/C=C/C=N/n1c(-c2ccc(F)cc2)n[nH]c1=S	0%	?	?	0%	i
Clc1ccc(CCNc2ncnc3nc[nH]c23)cc1	?	?	-3%	10µM*	?
COc1cc(N/C(N)=N/c2nc(C)cc(C)n2)c(OC)cc1Cl	nt	9.2µM*	-23%	?	nt
CC(C)c1ccc(CNCc2ccccc2)cc1	-13%	18µM*	13%	-10%	-3%
COc1ccc(S(=O)(=O)NCc2ccc(C(=O)N3CCN(Cc4ccccc4)CC3)cc2)cc1	nt	nt	nt	32µM*	nt
O=S(=O)(c1cc(F)ccc1F)N1CCN(c2ccccn2)CC1	nt	nt	nt	6%	nt
Cc1c(C(=O)N2CCOc3ccc(Cl)cc3C2)sc2ncnc(NCCc3ccccn3)c12	-4%	nt	nt	nt	i
CCOC(=O)C1=CC2(CC)CCCN3CCc4c(n1c1ccccc41)C32 (centres undefined)	-4%[60.7 µM]	nt	nt	nt	-6%[60.7 µM]
COc1cc(OC)c(NC(=O)CSc2nc3ccncc3[nH]2)cc1Cl	?	?	-6%[46.1 µM]	nt	-6%
CCc1ccccc1NC(=O)C(=O)NCC(c1cccnc1)N1CCN(c2ccccc2F)CC1 (centres undefined)	-18%	nt	-24%[46.1 µM]	nt	-9%
Cc1ccc(CN2CCC(CNC(=O)Nc3c(C)cccc3C)C2)cc1 (centres undefined)	-9%	2%[46.1 µM]	22%[46.1 µM]	nt	-15%
CSc1ccccc1-c1nnc(-c2ccccc2)o1	-5%	-8%	-29%	8.9µM*	nt
O=c1c2sc3nc(N4CCOCC4)c4c(c3c2ncn1-c1ccccc1)CCCC4	?	?	?	10µM*	?
Cc1ccc2nc(NC(=O)C3CCN(S(=O)(=O)c4cc([N+](=O)[O-])ccc4Cl)CC3)sc2c1	?	8.2µM*	?	6.3µM*	?
O=C1NC(=O)N(CCc2ccc(F)cc2)C(=O)/C1=C\C=C\c1ccccc1	5%	9%[46.1 µM]	nt	4µM*	-8%
COc1ccc(N(CC(=O)N2CCN(c3ccc(F)cc3)CC2)S(=O)(=O)c2c(C)nn(C)c2C)cc1	-7%	-11%[46.1 µM]	-11%[46.1 µM]	nt	-7%
COc1cc(-c2csc(N3CCOCC3)n2)cc(OC)c1OC	-9%	-3%	-9%	-9%	nt
COc1ccc([C@H](CC(=O)N2CCOCC2)C(C)C)cc1	nt	-1%	nt	nt	nt
COc1cccc(CCN2CCC(CNS(=O)(=O)c3cc(-c4cc(C)no4)ccc3OC)CC2)c1	nt	nt	nt	7.9µM*	nt
COc1cccc(CCN2CCC(CNS(=O)(=O)c3cc(-c4cc(C)no4)ccc3C)CC2)c1	nt	nt	nt	13µM*	nt
FC(F)Sc1ccc(NC(=S)NC2CCCCC2)cc1	-16%	-1%	-3%	?	-29%
O=C(NCCN1CCOCC1)c1cnn(-c2nccc(-c3cc4ccccc4o3)n2)c1C1CC1	-22%	nt	nt	nt	-6%
CCc1cc(=O)oc2cc3occ(-c4ccc(OC)c(F)c4)c3cc12	-21%	?	5µM*	?	?
Cc1ccc(-n2nc3c(N4CCC(C(=O)NCCc5ccccc5C)CC4)nnc(C)c3c2C)cc1	13µM*	nt	-19%[46.1 µM]	7.9µM*	10µM*
O=C(Nc1ccc(C#Cc2ccccc2)cc1)C1CC1	nt	2.3µM*	4.6µM*	?	nt
COc1cccc(NC(=O)c2ccc3c(c2)OCO3)c1	nt	nt	nt	0%	nt

Source: PubChem BioAssay
